Experimental data: the supplement of paper PMC6555819

Legend:
Test in all cases: PBM binding z-score (relative to random genomic background probes); higher = stronger binding; sequences stand for … in GC…GCGATTGACAGCGTAGAATGAAGG
[1] = tested on: PPARg:RXRa DBDmut IVT, anti-RXR (DBD mutation: RXRa K156A/R161A, NR concentration 270 nM, RXRa partner concentration 90 nM)
In short: (§1)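 Regression normalization was applied to scanned fluorescence from custom Agilent 4×180K protein-binding microarrays. Before scanning, arrays were incubated 1 h with ligand-free nuclear receptor dimers, and binding was detected with antibodies against each partner (one per run). Binding z-scores use the random background probes as reference.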

[2] = tested on: PPARg:RXRa IVT, anti-PPARg (NR concentration 270 nM, RXRa partner concentration 90 nM)
In short: as §1

[3] = tested on: PPARg DBDmut:RXRa IVT, anti-PPARg (DBD mutation: PPARg1 K132A/R137A, NR concentration 270 nM, RXRa partner concentration 90 nM)
In short: as §1

[4] = tested on: PPARg DBDmut IVT, anti-PPARg (DBD mutation: PPARg1 K132A/R137A, NR concentration 270 nM)
In short: as §1

[5] = tested on: PPARg homodimer (NR concentration 180 nM)
In short: as §1

[6] = tested on: PXR:RXRa (NR concentration 270 nM, RXRa partner concentration 90 nM)
In short: as §1

[7] = tested on: PXR homodimer (NR concentration 270 nM)
In short: as §1

[8] = tested on: RARa:RXR (NR concentration 270 nM, RXRa partner concentration 90 nM)
In short: as §1

[9] = tested on: RARa homodimer (NR concentration 270 nM)
In short: as §1

[10] = tested on: RARb:RXRa (NR concentration 270 nM, RXRa partner concentration 90 nM)
In short: as §1

[11] = tested on: RARb homodimer (NR concentration 270 nM)
In short: as §1

[12] = tested on: RARg:RXRa (NR concentration 270 nM, RXRa partner concentration 90 nM)
In short: as §1

[13] = tested on: RARg homodimer (NR concentration 270 nM)
In short: as §1

[14] = tested on: RXRa DBDmut IVT, anti-RXR (DBD mutation: RXRa K156A/R161A, NR concentration 90 nM)
In short: as §1

[15] = tested on: RXRa homodimer (NR concentration 180 nM)
In short: as §1

[16] = tested on: THRa:RXRa (NR concentration 90 nM, RXRa partner concentration 90 nM)
In short: as §1

[17] = tested on: THRa homodimer (NR concentration 90 nM)
In short: as §1

[18] = tested on: VDR homodimer (NR concentration 270 nM)
In short: as §1

| Sequence | PBM binding z-score [1] | PBM binding z-score [2] | PBM binding z-score [3] | PBM binding z-score [4] | PBM binding z-score [5] | PBM binding z-score [6] | PBM binding z-score [7] | PBM binding z-score [8] | PBM binding z-score [9] | PBM binding z-score [10] | PBM binding z-score [11] | PBM binding z-score [12] | PBM binding z-score [13] | PBM binding z-score [14] | PBM binding z-score [15] | PBM binding z-score [16] | PBM binding z-score [17] | PBM binding z-score [18] |
| --- | --- | --- | --- | --- | --- | --- | --- | --- | --- | --- | --- | --- | --- | --- | --- | --- | --- | --- |
| ATATGTAGGTTATCGGGTCATTGAGTTTGCGCAT | 7.71 | 7.5 | 3.11 | 1.9 | 2.89 | 4.55 | 10.5 | 3.82 | 1.41 | 2.86 | 3.16 | 3.43 | 2.61 | 1.94 | 3.51 | 3.42 | 2.76 | 5.54 |
| TCGAGTAGGTTACCAATGGGTCATTCAGCTTTCT | 3.45 | 2.82 | 0.364 | -0.28 | 1.39 | 1.88 | -0.563 | 2.5 | -0.538 | 1.77 | 2.41 | 3.58 | 1.68 | 0.573 | 2.18 | 1.62 | -0.434 | 0.102 |
| GCGACTGGGGCATCAGCAGGTTACCAGAACTTAA | 3.48 | 3.19 | -0.703 | -1.1 | 0.612 | -0.0392 | -0.687 | 0.483 | -0.801 | 0.987 | 0.768 | 0.911 | 0.328 | -0.241 | 0.262 | 0.858 | -0.159 | -0.517 |
| TCATATAGGTAAACAGCTGAAAGTCCGTAAGTTA | 3.93 | 2.25 | 1.07 | 0.733 | 0.646 | 0.928 | 0.555 | 1.19 | 0.977 | 0.471 | 0.0749 | 0.25 | 0.0863 | 1.64 | 0.623 | 0.172 | -0.236 | 0.162 |
| CCTAGCTGGTCAGGAGGTCACACACCGGATATGA | 0.695 | 2.85 | 0.353 | 0.266 | 3.15 | 4.2 | 0.691 | 4.65 | 0.568 | 3.67 | 4.31 | 5.14 | 4.44 | 0.548 | 4.69 | 3.36 | 2.01 | 2.14 |
| TGTCCAAGTTCAAAGGTAACGTAAGTATCCACAC | -0.319 | 1.81 | 1.26 | 1.32 | 1.85 | 4.87 | 3.45 | 5.04 | 0.541 | 3.42 | 2.25 | 4.05 | 3.45 | 4.24 | 5.21 | 3.05 | 0.0637 | 4.33 |
| TCTATTAGTTGAAAGGCAACCGACGAGTCCGTTT | 2.63 | 0.0769 | 0.573 | -0.131 | 1.05 | 0.694 | 0.704 | 0.467 | 1.11 | 0.44 | -0.227 | 0.248 | 0.111 | 1.66 | 0.759 | 0.0956 | 0.0862 | 1.08 |
| TCGAGTAGGTTACCTATGGGGCATTCAGCTTTCT | 2.71 | 2.51 | -0.176 | -0.57 | -0.445 | 0.0182 | -0.655 | 0.469 | -0.643 | 0.753 | 0.279 | 1.39 | 0.398 | 0.211 | 0.571 | 0.16 | -0.89 | -0.367 |
| TCATATAGGTAATACAGGTGAAACTCGGCATCTA | 4.14 | 3.73 | 1.2 | 0.856 | 1.01 | 0.879 | 0.269 | 1.17 | 1.3 | 0.809 | 0.77 | 0.826 | 0.818 | 1.45 | 1.1 | 1.23 | 0.391 | 0.169 |
| ATCTCTAGGTAAAGTTAGTTCAGTGAATGCAAAT | 2.54 | 2.3 | 1.03 | 0.811 | 1.08 | 1.65 | 1.25 | 1.12 | 0.947 | 0.74 | 0.802 | 0.673 | 0.531 | 0.563 | 0.331 | 1.94 | 0.737 | 1.35 |
| CGTCCAAGGTCATAGGAGGTAAGTGAAGACAGAT | 2.54 | 3.38 | 0.738 | 0.602 | 2.39 | 4.29 | 1.22 | 3.98 | 1.57 | 4.88 | 3.21 | 5.58 | 5.93 | 3.37 | 5.29 | 4.6 | 2.43 | 2.6 |
| TCTCGGAGGACACGAAAGGTTAGAGCTCGACATC | 1.49 | 0.57 | -0.609 | -0.116 | 0.402 | 0.853 | -0.519 | 1.52 | 0.215 | 2.48 | 2.16 | 1.94 | 2.3 | 0.867 | 1.4 | 2.41 | 0.435 | 0.0953 |
| AGAATGAGGGTAAGATCAGGGAAACAGAATACAT | 2.28 | 1.71 | 1.14 | 0.818 | 0.587 | 0.216 | 0.539 | 0.611 | 1.07 | 0.741 | 0.584 | 0.474 | 0.611 | 0.212 | 0.321 | 1.54 | 0.43 | 0.304 |
| AGGACGAGGGCACGCTGAGTTGATAGCAGAGTAG | 2.52 | 2.08 | -0.0685 | -0.533 | 0.511 | 1.31 | 0.265 | 0.618 | -0.58 | 2.68 | 1.36 | 1.76 | 2.67 | 2.23 | 1.51 | 1.88 | 0.162 | 1.51 |
